Unmarked numbers belong to inactive results. Calls follow the shape of the dose curve; as a rule, active = well fitted inhibition curve with a large enough effect; inconclusive = small, poorly fitted or top-dose-only effect; inactive = no such curve, though single readings can be large or run the other way.

This note sets out measurements from PubChem BioAssay (NCATS).

The nature of the test: qHTS assay for measurement of the activity of small molecule inhibitors on Zika virus induced Caspase-3 activity in human astrocytoma cells (AID 1224859).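 Also: plate controls were ZIKV-infected untreated cells for no effect and uninfected cells for full effect.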 Particulars: SNB-19 ZIKV-induced caspase-3/7, luminescence, 6 h; series mostly up to 45.7 µM; activity change, negative = inhibition: at the top concentration. The essentials: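 Compound added 1 h pre-infection; ZIKV 2 FFU/cell on SNB-19 cells, 6 h, 37 C/5% CO2. Caspase-Glo 3/7 luminescence; values as % inhibition of ZIKV-induced caspase activity.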
With `CCN(CC)CCc1c[nH]c2ccccc12`, the “activity change, negative = inhibition” value is -1.78% [at 178 µM].

In the case of `C[C@]12CC[C@@H]3c4ccc(OC(=O)N(CCCl)CCCl)cc4CC[C@H]3[C@@H]1CC[C@@H]2OP(=O)(O)O`, the “activity change, negative = inhibition” value is 1.56%. Then `CCN(CC)C(=O)[C@@H]1C=C2c3cccc4[nH]cc(c34)C[C@H]2N(C)C1`, with -2.5% [at 178 µM].

For `CCN[C@H](C)Cc1cccc(C(F)(F)F)c1`, the “activity change, negative = inhibition” value is 4.7% [at 92.8 µM]. For the molecule `C[C@](O)(CS(=O)(=O)c1ccc(F)cc1)C(=O)Nc1ccc(C#N)c(C(F)(F)F)c1`, the “activity change, negative = inhibition” value is 22.9%. Then `CN1CC[C@]23c4c5ccc(O)c4O[C@H]2[C@@H](O)C=C[C@H]3[C@H]1C5`, with -22.1% [at 92.8 µM]; and `C[C@H]1[C@@H]2Cc3ccc(O)cc3[C@@]1(C)CCN2C`, with -7.83% [at 231 µM].
